Values joined by “and” are separate entries in the source; they are usually repeats but may differ in a detail not shown here. Equal values may be shown once. Screen size: about 5,500 compounds; about 2,000 (36%) were called active. About 18% were inconclusive and are not listed. Rule as the data show it: active = normalized growth mostly below about 0.91 (no sharp cut-off); inconclusive = no clear call, values can overlap the other calls; inactive = mostly above about 0.92. The list shows a part of the results. Some structures have more than one record in an assay (separate samples or runs), and their calls can disagree.
Assay: chemical genetic growth profiling, strain panel (AID 1159580);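 also: tested at 20 µM; growth read once vehicle control cultures reached saturation at 30 °C; 1 = growth at the plate median or of vehicle wells; lower values mean less growth of the strain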
Settings: growth OD

Measured: normalized growth

CCN(CC)CCCC(C)Nc1c2ccc(Cl)cc2nc2ccc(OC)cc12 (stereo unspecified)
inactive: S. cerevisiae deletion strains, locus YKL068W, stronger effect = lower value 1 | S. cerevisiae deletion strains, locus YKL160W, strain elf1, stronger effect = lower value 0.931 | S. cerevisiae deletion strains, locus YKR026C, strain gcn3, stronger effect = lower value 1.04 | S. cerevisiae deletion strains, locus YKR091W, strain srl3, stronger effect = lower value 1.02 | S. cerevisiae deletion strains, locus YLL026W, stronger effect = lower value 1.02 | S. cerevisiae deletion strains, locus YLL041C, strain sdh2, stronger effect = lower value 1.03 | S. cerevisiae deletion strains, locus YLR027C, strain aat2, stronger effect = lower value 0.964 | S. cerevisiae deletion strains, locus YLR039C, strain RIC1, stronger effect = lower value 0.949 | S. cerevisiae deletion strains, locus YLR221C, strain rsa3, stronger effect = lower value 0.993 | S. cerevisiae deletion strains, locus YLR258W, strain gsy2, stronger effect = lower value 0.954 | S. cerevisiae deletion strains, locus YLR262C, strain YPT6 (second series), stronger effect = lower value 0.992 | S. cerevisiae deletion strains, locus YLR262C, strain YPT6, stronger effect = lower value 0.945 | S. cerevisiae deletion strains, locus YLR320W, strain mms22, stronger effect = lower value 0.973 | S. cerevisiae deletion strains, locus YLR342W, strain FKS1, stronger effect = lower value 1.01 | S. cerevisiae deletion strains, locus YLR357W, strain rsc2, stronger effect = lower value 1.07 | S. cerevisiae deletion strains, locus YLR370C, strain arc18, stronger effect = lower value 0.955 | S. cerevisiae deletion strains, locus YLR371W, strain rom2, stronger effect = lower value 0.93 | S. cerevisiae deletion strains, locus YLR384C, strain iki3, stronger effect = lower value 1.04 | S. cerevisiae deletion strains, locus YLR418C, strain cdc73, stronger effect = lower value 0.959 | S. cerevisiae deletion strains, locus YML016C, strain PPZ1, stronger effect = lower value 1.01 | S. cerevisiae deletion strains, locus YML120C, strain ndi1, stronger effect = lower value 0.995 | S. cerevisiae deletion strains, locus YMR058W, strain fet3, stronger effect = lower value 0.961 | S. cerevisiae deletion strains, locus YMR078C, strain ctf18, stronger effect = lower value 0.954 | S. cerevisiae deletion strains, locus YMR125W, strain sto1, stronger effect = lower value 0.989 | S. cerevisiae deletion strains, locus YMR129W, stronger effect = lower value 1.04 | S. cerevisiae deletion strains, locus YMR205C, strain PFK2, stronger effect = lower value 0.973 | S. cerevisiae deletion strains, locus YMR231W, strain pep5, stronger effect = lower value 1.02 | S. cerevisiae deletion strains, locus YMR263W, strain SAP30, stronger effect = lower value 0.948 and 0.979 | S. cerevisiae deletion strains, locus YMR307W, strain GAS1, stronger effect = lower value 1.15 and 0.985 | S. cerevisiae deletion strains, locus YNL071W, strain lat1, stronger effect = lower value 1.02 | S. cerevisiae deletion strains, locus YNL175C, strain NOP13, stronger effect = lower value 0.992 | S. cerevisiae deletion strains, locus YNL197C, strain WHI3, stronger effect = lower value 1 | S. cerevisiae deletion strains, locus YNL209W, strain ssb2, stronger effect = lower value 0.985 | S. cerevisiae deletion strains, locus YNL224C, strain SQS1, stronger effect = lower value 0.959 | S. cerevisiae deletion strains, locus YNL248C, strain rpa49, stronger effect = lower value 1.01 | S. cerevisiae deletion strains, locus YNL250W, strain rad50, stronger effect = lower value 0.952 | S. cerevisiae deletion strains, locus YNL271C, strain bni1, stronger effect = lower value 1.02 | S. cerevisiae deletion strains, locus YNL298W, strain CLA4, stronger effect = lower value 1 | S. cerevisiae deletion strains, locus YNL322C, strain KRE1 (second series), stronger effect = lower value 1.01 | S. cerevisiae deletion strains, locus YNR049C, strain mso1, stronger effect = lower value 1.04 | S. cerevisiae deletion strains, locus YOL006C, strain TOP1, stronger effect = lower value 0.847 | S. cerevisiae deletion strains, locus YOR001W, strain rrp6, stronger effect = lower value 0.966 | S. cerevisiae deletion strains, locus YOR070C, strain gyp1, stronger effect = lower value 0.985 | S. cerevisiae deletion strains, locus YOR080W, strain dia2, stronger effect = lower value 1.03 | S. cerevisiae deletion strains, locus YOR083W, strain WHI5 (second series), stronger effect = lower value 0.955 | S. cerevisiae deletion strains, locus YOR083W, strain WHI5, stronger effect = lower value 0.97 | S. cerevisiae deletion strains, locus YOR106W, strain vam3, stronger effect = lower value 0.916 | S. cerevisiae deletion strains, locus YOR136W, strain idh2, stronger effect = lower value 0.928 | S. cerevisiae deletion strains, locus YOR265W, strain rbl2, stronger effect = lower value 1.02 | S. cerevisiae deletion strains, locus YOR270C, strain vph1, stronger effect = lower value 0.996 | S. cerevisiae deletion strains, locus YPL051W, strain arl3, stronger effect = lower value 0.961 | S. cerevisiae deletion strains, locus YPL078C, strain atp4, stronger effect = lower value 0.936 | S. cerevisiae deletion strains, locus YPL106C, strain sse1, stronger effect = lower value 0.984 | S. cerevisiae deletion strains, locus YPL240C, strain hsp82, stronger effect = lower value 0.998 | S. cerevisiae deletion strains, locus YPR119W, strain clb2, stronger effect = lower value 0.946 | S. cerevisiae deletion strains, locus YPR141C, strain kar3, stronger effect = lower value 1.04 | S. cerevisiae deletion strains, locus YPR163C, strain tif3, stronger effect = lower value 1.02
active: S. cerevisiae deletion strains, locus YJR075W, strain HOC1, stronger effect = lower value 0.813 | S. cerevisiae deletion strains, locus YKL009W, strain mrt4, stronger effect = lower value 0.863 | S. cerevisiae deletion strains, locus YKL085W, strain MDH1 (second series), stronger effect = lower value 0.93 | S. cerevisiae deletion strains, locus YKL085W, strain MDH1, stronger effect = lower value 0.93 | S. cerevisiae deletion strains, locus YKL190W, strain CNB1, stronger effect = lower value 0.79 | S. cerevisiae deletion strains, locus YKR001C, strain vps1, stronger effect = lower value 0.616 | S. cerevisiae deletion strains, locus YLL001W, strain dnm1, stronger effect = lower value 0.902 | S. cerevisiae deletion strains, locus YLR058C, strain SHM2, stronger effect = lower value 0.524 | S. cerevisiae deletion strains, locus YLR102C, strain apc9, stronger effect = lower value 0.855 | S. cerevisiae deletion strains, locus YLR113W, strain HOG1, stronger effect = lower value 0.741 | S. cerevisiae deletion strains, locus YLR268W, strain sec22, stronger effect = lower value 0.717 | S. cerevisiae deletion strains, locus YLR330W, strain CHS5, stronger effect = lower value 0.883 | S. cerevisiae deletion strains, locus YLR342W, strain FKS1 (second series), stronger effect = lower value 0.632 | S. cerevisiae deletion strains, locus YML032C, strain rad52, stronger effect = lower value 0.544 | S. cerevisiae deletion strains, locus YML124C, strain tub3, stronger effect = lower value 0.858 | S. cerevisiae deletion strains, locus YMR223W, strain ubp8, stronger effect = lower value 0.508 | S. cerevisiae deletion strains, locus YNL067W, strain RPL9B, stronger effect = lower value 0.703 | S. cerevisiae deletion strains, locus YNL153C, strain GIM3, stronger effect = lower value 0.819 | S. cerevisiae deletion strains, locus YNL183C, strain NPR1, stronger effect = lower value 0.644 | S. cerevisiae deletion strains, locus YNL233W, strain BNI4, stronger effect = lower value 0.756 | S. cerevisiae deletion strains, locus YNL307C, strain MCK1, stronger effect = lower value 0.622 | S. cerevisiae deletion strains, locus YNL322C, strain KRE1, stronger effect = lower value 0.794 | S. cerevisiae deletion strains, locus YNR052C, strain pop2, stronger effect = lower value 0.821 | S. cerevisiae deletion strains, locus YOL012C, strain htz1 2.88 [resistant] | S. cerevisiae deletion strains, locus YOL147C, strain pex11, stronger effect = lower value 0.6 | S. cerevisiae deletion strains, locus YOR061W, strain CKA2, stronger effect = lower value 0.71 | S. cerevisiae deletion strains, locus YOR069W, strain VPS5, stronger effect = lower value 0.848 | S. cerevisiae deletion strains, locus YOR144C, strain elg1, stronger effect = lower value 0.776 | S. cerevisiae deletion strains, locus YOR184W, strain ser1, stronger effect = lower value 0.59 | S. cerevisiae deletion strains, locus YOR231W, strain MKK1, stronger effect = lower value 0.686 | S. cerevisiae deletion strains, locus YOR290C, strain snf2, stronger effect = lower value 0.8 | S. cerevisiae deletion strains, locus YOR316C, strain cot1, stronger effect = lower value 0.751 | S. cerevisiae deletion strains, locus YPL055C, strain LGE1, stronger effect = lower value 0.746 | S. cerevisiae deletion strains, locus YPL241C, strain CIN2, stronger effect = lower value 0.914 | S. cerevisiae deletion strains, locus YPL256C, strain CLN2, stronger effect = lower value 0.797 | S. cerevisiae deletion strains, locus YPR167C, strain met16, stronger effect = lower value 0.866 | S. cerevisiae deletion strains, strain wtn01, stronger effect = lower value 0.665 | S. cerevisiae strains, strain wild type, stronger effect = lower value 0.755
0.743 (active) and 0.988 (inactive): S. cerevisiae deletion strains, locus YNL128W, strain TEP1, stronger effect = lower value
